Cycloheximide cs: counter-screen hit for Shiga toxin inhibitors, cycloheximide. cell reporter, cycloheximide protein synthesis inhibition counterscreen. max response, %. 300,000 tested, 12% active. AID 2314; in the data active = max response mostly above about 13%, no sharp cut-off; inactive = mostly below about 14%; also: read at 38.3 µM for the half of the compounds with a filed dose; 0% is about no effect
SARS PLP yeast: SARS-CoV PLP inhibition in yeast. S. cerevisiae expressing SARS-CoV PLpro, growth rescue. Potency, µM (titrated, usually from 32.9 µM), for inactives: at the highest dose activity, positive = growth rescue, usual class: activators. 330,000 tested, 0.19% active. AID 485353; calls by dose curve; also: potency is read from the fitted curve at half-maximal effect; 0% is about no effect; nearly all actives have a fitted effect of over 55% in size
Pf growth 48h: inhibits P. falciparum growth in the first generation, 48 h. P. falciparum luciferase growth in erythrocytes, 48 h. 310,000 tested, 5.9% active. Potency, µM (titrated, usually from 28.7 µM), inactives show top-dose activity change, negative = inhibition, usual class: inhibitors; also: potency is read from the fitted curve at half-maximal effect; % is scaled to controls: 0 for no effect and ±100 for the full control effect
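Erythrocytes infected with P. falciparum carrying an integrated firefly luciferase reporter (2% hematocrit, 0.1% parasitemia final) were exposed to compounds in RPMI 1640 with 0.5% Albumax at 37 C, 5% CO2. Growth inhibition was scored as reduced luminescence.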
Pf growth 96h: P. falciparum growth inhibition at 96 hours; Potency, µM (highest dose often 28.7 µM), for inactives: at the top dose activity change, negative = inhibition, actives largely listed as inhibitors; 320,000 tested, 6.9% active; P. falciparum luciferase reporter growth, 96 h; AID 504834; also: potency is read from the fitted curve at half-maximal effect; % is scaled to controls: 0 for no effect and ±100 for the full control effect
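Plates of compound plus infected erythrocytes (2% hematocrit, 0.05% parasitemia final) incubate 96 hours, 37 C, 5% CO2. Detection reagent added; reduced luminescence from the parasites' luciferase reporter flags inhibition.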
NS1 inh: inhibitors of influenza NS1 protein function; 270,000 tested, 0.4% active; AID 2326; Potency, µM (doses to about 46.1 µM), for inactives: at the top dose activity, positive = more growth; calls by dose curve; also: potency is read from the fitted curve at half-maximal effect; actives are rising curves; nearly all actives have a fitted effect of over 50% in size
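In this qHTS, NS1 from influenza A is expressed in budding yeast, where it slows growth. Cells are switched from glucose to 2% galactose medium (pH 6.0, -URA), treated with compound, and growth recovery is read at OD600.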
Shiga toxin inh: blocks Shiga toxin action in Vero cells; Vero cells, Shiga toxin protein synthesis inhibition reporter; inhibition, % at 38.7 µM; 290,000 tested, 9.2% active; in the data active = inhibition mostly above about 28%, no sharp cut-off; inactive = mostly below about 43%; also: 0% is about no effect
Active calls of the source: *; i = inactive; ? = inconclusive; nt = no result shown; + = active, no number; [ ] = another dose, or the depositor's remark. In the library only some 21% were active in any assay of this set; here they are far more common. Unless noted, calls follow the shape of the dose curve; as a rule, active = well fitted inhibition curve with a large enough effect; inconclusive = small, poorly fitted or top-dose-only effect, or another doubt; inactive = no such curve, though single readings can be large or run the other way.

SMILES | Cycloheximide cs | SARS PLP yeast | Pf growth 48h | Pf growth 96h | NS1 inh | Shiga toxin inh
Cc1ccc(C)c(N(C)C(=O)c2cc3c(=O)[nH]c4ccc(C)cc4c3s2)c1 | 5 | -2% | 10µM* | ? | 8% | -17
Cc1ccc(-c2nc(C#N)c(NCCN3CCCCC3)o2)cc1 | 15* | 0% | -21% | -19% | 2% | 25*
CCOC(=O)N1CCN(C(=O)C2CC(c3ccccc3OC)=NO2)CC1 (configuration not stated) | 9 | 8% | nt | -7% | -8% | -6
CCC(C)Nc1nc(-c2cccc(OC)c2O)nc2ccccc12 (configuration not stated) | 2 | 9% | -15% | ? | 3% | -4
O=C(NCc1cccnc1)Nc1cccc(Cl)c1Cl | 18 | -4% | 43% | ? | -2% | -7
O=c1c(Cl)c(N2CCN(c3ccccc3)CC2)cnn1C12CC3CC(CC(C3)C1)C2 | 9 | -10% | ? | ? | 23% | -13
COc1ccc(C(C)(C)C)cc1NC(=O)c1cc(S(=O)(=O)N(C)C)ccc1N1CCCC1 | -2 | 5% | 13µM* | 9.3µM* | ? | -3
COc1cccc(-c2nc(-c3ccc4c(c3)-c3ccccc3S4(=O)=O)c(-c3ccccc3)[nH]2)c1OC | -4 | -13% | 9.3µM* | ? | ? | 10
CCCSc1nc(N)c2c3c(sc2n1)CN(C)CC3 | 16 | -1% | ? | ? | -2% | 35
CCCCc1ccc(NC(=S)NCC2CCCO2)cc1 (configuration not stated) | 8.8* | 0% | -21% | -1%[5.75 µM] | nt | 33*
CC(O)c1nc2ccccc2n1CC(=O)N1CCN(c2ccccc2)CC1 (configuration not stated) | -1 | 0% | 9% | 28% | nt | -12
Cc1ccc(O)c(-c2cc(-c3cccc(Br)c3)n[nH]2)c1 | 45* | 0% | 11% | 81% | 4% | 98*
CCOc1ccccc1-c1nnc2n1N=C(c1cc(OC)ccc1OC)CS2 | 7 | nt | nt | nt | nt | 2
O=C(N/N=C/c1ccc(C(F)(F)F)cc1)c1ccc(O)cc1 | 32* | ? | 13% | 21% | nt | 44*
COc1ccc(Cl)cc1C(=O)n1nc(C)cc1C | 14 | nt | 9% | -8% | -4% | -3
O=c1[nH]c(NCc2ccccc2)nc2c1CCC2 | 7 | 9% | -21% | 15µM* | -7% | -21
Cn1c(SCC(=O)NC(C)(C)C)nc(O)cc1=O | -3 | 0% | -5% | 5% | ? | -11
C=CCSc1nnc(NC(=O)CCN2C(=O)C3CC=CCC3C2=O)s1 (configuration not stated) | nt | 1% | 17% | -8% | nt | nt
O=C(O)c1cc(N/N=C/C(Cl)=C/c2ccccc2)ccc1Cl | 68* | 1% | i | i | nt | 183*
Cc1nnc2ccc(-c3cccc(NS(=O)(=O)c4ccccc4[N+](=O)[O-])c3)nn12 | nt | -1% | 52% | 2.9µM* | nt | nt
COc1ccc(NC(=S)N(CCc2c(C)[nH]c3ccccc23)Cc2cccnc2)cc1 | -2 | -2% | ? | ? | -4% | -7
O=C(O)c1cc([N+](=O)[O-])ccc1NCc1cccnc1 | 1 | 4% | 18% | -17% | 3% | 1
Cc1ccc(N/C(CSC(N)=O)=N\S(=O)(=O)c2ccc(C)cc2)cc1 | -2 | -1% | nt | nt | 2% | -7
COc1ccc(-c2cc(C(=O)N3CCN(c4ncccn4)CC3)c3ccccc3n2)cc1OC | nt | 7% | ? | -39% | nt | nt
COCc1cc([C@@H]2C[C@H]3CN(c4ccccc4)C(=O)[C@]34CCCN24)ccc1OC | 2 | 1% | 10µM* | ? | 3% | 3
SMILES | Cycloheximide cs | SARS PLP yeast | Pf growth 48h | Pf growth 96h | NS1 inh | Shiga toxin inh
Cc1nn2cc(-c3cccc(Cl)c3)cnc2c1Br | 14 | 17% | 44% | 94% | 2% | 56*
CCOC(=O)c1nn(-c2ccc(Cl)cc2)cc1O | 56* | -1% | 47% | 115% | -6% | 101*
CC(=O)c1cc(C#N)c(SCc2ccc([N+](=O)[O-])cc2)nc1C | -2 | -1% | 16% | ? | 4% | -12
COc1cccc(OCc2cc(C(=O)N3C[C@H]4C[C@@H](C3)c3cccc(=O)n3C4)no2)c1 | 60* | 0% | 0% | ? | -10% | 52*
Cc1nc2cc(-c3ccccc3)[nH]n2c(=O)c1C | 34* | -8% | 3% | 402% | 15% | 63*
COc1ccc(CNCCc2c(C)[nH]c3ccc(OC(F)(F)F)cc23)c(OC)c1 | -5 | 1% | 5.2µM* | ? | 6% | -20
C=CCOC(=O)C1=C(C)NC(C)=C(C(=O)OCC=C)C1c1ccco1 | -2 | 1% | ? | ? | -1% | -8
O=C(Nc1ccccc1)Nc1cccc(C(F)(F)F)c1 | 30* | -5% | ? | 63% | nt | 80*
N#Cc1ccccc1OCC(=O)N(Cc1nnc(-c2ccccc2Cl)o1)C1CC1 | nt | -1% | ? | ? | nt | nt
Cc1ccc(C(=O)Cn2nnc(-c3ccccc3)n2)cc1 | 21 | 0% | 38% | 22% | -2% | 82*
S=C(NCCc1ccc(Cl)cc1)Nc1ccc(Cl)cc1Cl | 13* | -94% | ? | 21% | -60% | 15
CC(C)(C)OC(=O)CC1(C#N)c2ccccc2C(Br)=CN1C(=O)c1ccccc1 (configuration not stated) | nt | 3% | 12µM* | 12µM* | nt | nt
O=C(CSc1nnc(-c2ccccc2Br)o1)N1CCc2ccccc2C1 | -5 | 8% | 8% | 3.3µM* | -83% | -11
O=C(Cn1nnc(-c2ccc(Cl)cc2)n1)NC1CC2CCC1C2 (configuration not stated) | -6 | 6% | 0% | nt | -16% | -2
CCCc1nc2ccccc2c(=O)n1CC(=O)c1ccc(F)cc1 | 1 | -1% | nt | 17% | -2% | -3
COCCn1c(=NC(=O)c2ccc(S(=O)(=O)N3CCCc4ccccc43)cc2)sc2cc(S(C)(=O)=O)ccc21 | -3 | -5% | 3.3µM* | 1µM* | -1% | -8
COC(=O)c1ccc(/C=C/c2ccc3cccc(OC(C)=O)c3n2)cc1 | 57* | 28% | 35% | 63% | -32% | 117*
Cc1ccc2nc(-c3ccc(-c4cccc(Cl)c4)cc3)c(NCc3ccccc3)n2c1 | nt | -2% | ? | 0% | nt | nt
COCCSc1nc(N)c2c3c(sc2n1)CN(C)CC3 | 10 | 0% | 5.2µM* | 3.7µM* | -1% | 16
C/C(=N\Nc1c(Cl)c(Cl)nc(C(=O)O)c1Cl)c1ccc(O)cc1 | -1 | -2% | 7% | 49% | 24% | -5
CN(C)c1nc(N)nc(CSc2nnnn2-c2ccccc2)n1 | -6 | -11% | nt | 39% | 0% | 27
CCN(CC)CCOc1ccc2nc(N(C)C)sc2c1 | 27* | 7% | 12% | 4% | ? | 32
Cc1cccc(C)c1NC(=O)CSc1nnc(-c2ccoc2C)n1C | -2 | 1% | 0% | 9.3µM* | 3% | 7

Screening data (PubChem BioAssay)
